Results on 34 compounds are retold here after PubChem BioAssay AID1053125 (Broad Institute, 2014).

The test can be described thus: HepG2 cell cytotoxicity, dose response, cytotoxicity control, ATP luminescence, cherry-pick, set 6 (AID 1053125).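 Also: negative values mean loss of viability signal.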 Conditions: HepG2 viability, ATP luminescence (CellTiter-Glo), 72 h; series mostly up to 26 µM. For orientation: ATP-based viability assays read luminescence as a measure of living cells.

Molecules are shown by their SMILES. Entries with a potency or affinity are not part of this list. Calls of active or inactive are those of the source.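 The calls were made as follows: active = viability loss whose fitted half-maximal concentration is at most twice the top valid tested dose; inconclusive = flat curve with 30 to 70% loss, or poor fit; inactive = the rest.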

Regarding `COc1ccc(CCNC(=O)c2cc(S(=O)(=O)N3CCCCC3)c[nH]2)cc1OC`, the compound was classed as inactive. As for `COc1ccccc1N1CCN(C2CCC(C)CC2)CC1` (centres undefined), the entry is “inactive”; as for `COc1ccccc1OCc1ccc(C(=O)N(C)c2ccccc2)o1`, “inactive”. The value for `CC1CC(C)CN(CCCNC(=O)CCC(=O)N2CC(C)Oc3ccccc32)C1` (centres undefined) was “inactive”; that for `CC(C)(C)[C@H]1CCC(=O)N([C@H](CSc2ccccc2)Cc2ccccc2)CC1` was “inactive”. For `O=C(Nc1ccc2c(c1)OCCO2)c1ccc(NC(=O)C2CCCO2)cc1` (centres undefined), the call was inactive. As for `COc1ccc(CCN=C(N)NS(=O)(=O)c2ccc(F)cc2)cc1`, the entry is “inactive”; as for `O=c1oc2c(CN3CCN(CCO)CC3)c(O)ccc2cc1-c1ccccn1`, “inactive”; as for `CC(C)(C)c1csc(N/N=C/c2ccc(O)cc2)n1`, “inactive”. The value for `Cc1noc(C)c1S(=O)(=O)N(CC(=O)N1CCCCCC1)c1ccc(C(C)C)cc1` was “inactive”; that for `O=C(c1ccc(F)cc1)C1CCN(C(=O)Nc2ccccc2Cl)CC1` was “inactive”; that for `C=CCc1c(O)c(CC)cc2c(C)cc(=O)oc12` was “inactive”. The value for `O=C(C1=NN(c2ccccc2)C2C(=O)N(c3ccccc3)C(=O)C12)c1ccccc1` (centres undefined) was “inactive”; that for `COc1cccc2c(=O)c3c(cnn3C)n(C)c12` was “inactive”; that for `CSc1ccc(Cn2c(C)c(C(=O)NCCC#N)sc2=O)cc1` was “inactive”. For the compound `Cc1c2c(n3c(nc4ccccc43)c1C#N)N(CCN1CCOCC1)CC2`, the compound was classed as inactive. As for `COc1cc(C(=O)OCC(C)=O)cc(NC(=O)c2ccco2)c1OC`, the entry is “inactive”; as for `O=c1[nH]c2ccccc2nc1/C=C/c1ccccc1`, “inactive”; as for `Cc1ccc2c(c1)N(C(=O)CCC(=O)NCCCN1CCOCC1)CC(C)O2` (centres undefined), “inactive”. As for `O=C(O)C1=CC[C@@H](c2ccc(Cl)cc2)N(S(=O)(=O)c2ccc(Cl)cc2)[C@H]1c1ccc(F)cc1`, the entry is “inactive”. As for `CSc1ccc(Cl)c(C(=O)N2CCOc3ccccc32)c1`, the entry is “inactive”; as for `CCOC(=O)C1CCCN(CCCc2ccccc2)C1` (centres undefined), “inactive”; as for `Cc1ccc(S(=O)(=O)c2cc3c(=O)n4ccccc4nc3n(C)c2=N)cc1`, “inactive”. Regarding `CCCOc1c(Br)cc(C2C3=C(CCCC3=O)N(C)C3=C2C(=O)CCC3)cc1OC`, the compound was classed as inactive. As for `COc1ccccc1C1C2=C(CC(C)(C)CC2=O)N(CC(=O)O)C2=C1C(=O)CC(C)(C)C2`, the entry is “inactive”. As for `O=C(Nc1ccc(-c2ccco2)cc1)C1CCCN(Cc2ccco2)C1` (centres undefined), the entry is “inactive”; as for `N#Cc1ccc(OCC(=O)OCC(=O)N2CCc3ccccc32)cc1`, “inactive”; as for `Cc1ccc(S(=O)(=O)Nc2ccc(Nc3ccccc3)cc2)cc1`, “inactive”. For the compound `CCN(c1ccccc1)S(=O)(=O)c1ccc(OC)c(NC(=O)CN(C)C)c1`, the outcome was inactive. As for `CC(=O)NNc1cc(N2CCOCC2)nc(N2CCOCC2)n1`, the entry is “inactive”.

Take `CCc1nc2ccc(C(=O)NCCc3c[nH]c4ccccc34)cn2c1N(C=O)CCC(C)C`: the outcome was inactive.

Take `CC(=O)Oc1ccc2cc(-c3nc4ccccc4n3C)c(=O)oc2c1`: the compound was called inactive. The value for `Cc1c(O)ccc2cc(S(=O)(=O)c3ccccc3)c(=O)oc12` was “inactive”; that for `CCOc1ccccc1N=c1oc2cc(O)ccc2cc1C(=O)NCC1CCCO1` (centres undefined) was “inactive”.
